# Measurements as given in the supplement of paper PMC3334620.
# Whole data set: some 33,000 sequences, median “E-score (-0.5 to 0.5)” near -0.035, cut for the highest 2% near 0.34. The sample as a whole holds a higher share of the highest values than the screen did.
# Molecular target: T1, Mot3 (UniProt P54785)
# T1 sequence: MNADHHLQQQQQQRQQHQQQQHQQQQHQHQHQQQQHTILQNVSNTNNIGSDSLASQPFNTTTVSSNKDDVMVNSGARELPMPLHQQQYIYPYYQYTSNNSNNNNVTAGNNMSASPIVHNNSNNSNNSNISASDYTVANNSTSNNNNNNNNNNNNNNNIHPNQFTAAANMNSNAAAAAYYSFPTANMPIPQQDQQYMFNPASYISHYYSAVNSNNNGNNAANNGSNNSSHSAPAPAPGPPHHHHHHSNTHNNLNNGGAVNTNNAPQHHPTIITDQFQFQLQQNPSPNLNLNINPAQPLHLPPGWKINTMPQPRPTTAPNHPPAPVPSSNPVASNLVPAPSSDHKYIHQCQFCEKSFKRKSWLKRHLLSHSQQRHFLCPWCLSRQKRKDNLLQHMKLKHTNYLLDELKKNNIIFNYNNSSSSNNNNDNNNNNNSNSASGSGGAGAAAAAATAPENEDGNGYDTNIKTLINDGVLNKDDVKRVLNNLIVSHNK
# Assay: PBM E-score (8-mer binding enrichment) (E-score (-0.5 to 0.5)); higher = stronger / more preferred TF binding
# Conditions: protein concentration: 200 nM; construct: GST-full length
# Procedure: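 Universal 'all 10-mer' protein binding microarrays (Agilent AMADID 015681) probed with GST-tagged S. cerevisiae TFs (full-length or DBD) made by in vitro transcription/translation (PURExpress), about 100-200 nM. Bound TF was detected with fluorescent anti-GST. Each ungapped 8-mer (which stands for itself and its reverse complement) is scored by the PBM enrichment score (E-score), a modified Wilcoxon-Mann-Whitney statistic from -0.5 to +0.5, computed with the Universal PBM Analysis Suite. Scale: above 0.35 generally sequence-specific binding.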
row,Sequence,PBM E-score
1,GCGTGTCC,0.0864
2,GCTGGATA,0.0442
3,AGGATACA,0.157
4,ACAACTAA,0.183
5,ACAAAGCA,0.168
6,TGGAACCA,-0.133
7,TATGGCAA,-0.0849
8,GACACATC,-0.0862
9,TCGGCTAA,-0.0724
10,GTTTCCTA,0.411
11,GGACTACA,0.102
12,GTAGGTGA,0.0361
13,CAACATGC,0.345
14,AAATTACG,0.249
15,ACAGGAGA,-0.0281
16,AAGCACGG,0.0983
17,TCGCGTAA,0.374
18,GTGCATAA,0.084
19,ACGTGTGA,0.184
20,CACAGGAG,0.0555
21,AAGGAACA,0.453
22,GTCTTAAA,-0.131
23,GCATGATA,0.0933
24,CTACCTGA,0.0134
25,ACAGGTTA,0.155

row,Sequence,PBM E-score
1,ATGCCTAA,0.278
2,ATCGAACC,-0.089
3,GTCACCTA,-0.0234
4,ATACCCGG,0.0542
5,ATTACAGA,0.24
6,AAGGCAGC,0.276
7,GCACTTAA,0.133
8,AGAGGCAA,0.409
9,CAAGGACC,0.0666
10,GAGGCACC,0.463
11,AGGAACGC,0.451
12,ATTGCCCA,0.0652
13,ACCTACCA,0.12
14,CAGGTTCG,-0.00261
15,ACACAAGT,0.164
16,TATAGGCA,0.482
17,CTTACGTA,0.211
18,CCTGCCTA,0.244
19,CTAACCCA,-0.0185
20,AAGGCAAC,0.487
21,CTGCAGGC,0.406
22,ACAGACGT,0.119
23,CTTACAAA,0.15
24,GAATTACC,0.0992
25,ATACACAG,0.332

row,Sequence,PBM E-score
1,AGAGGGCC,-0.371
2,GTAAGGAC,-0.194
3,TATAGGAA,0.412
4,AAAGCACT,-0.216
5,CGGAAACA,0.0963
6,AGCATGTC,0.218
7,AGTCCGAT,-0.158
8,CCGCTCCG,-0.227
9,AGGTACCG,0.407
10,CGTCGCAC,-0.243
11,CATGTAAC,0.382
12,GTGTTTTA,0.219
13,GCGGCAAC,-0.0624
14,CGGCAACC,-0.0847
15,ATGTAAAT,0.42
16,ACCAGCCA,-0.131
17,CTAAGGAC,-0.231
18,GGTGCCTA,0.492
19,TAAGGCAA,0.472
20,GACACTAA,-0.106
21,CAGGCTCG,0.342
22,GGGGTAGA,-0.0141
23,TGGGCAAA,-0.0148
24,GGGAACCA,-0.175
25,CTTAGAAA,0.11

row,Sequence,PBM E-score
1,GAGAGGCA,0.239
2,ACTGTAAA,0.191
3,ATCAGGTA,0.256
4,TACAGTAA,0.194
5,AATCTACA,0.349
6,ATAAGATA,0.0848
7,TAACATGA,0.363
8,GCAGGTAC,0.452
9,AAGCCCAT,-0.253
10,TAGGGTCA,-0.0851
11,ATGGCGGA,-0.302
12,ATGCCTAC,0.424
13,CGCAGGCG,0.17
14,CGTTTACA,0.349
15,ATACACCA,0.129
16,ACATGAAT,0.294
17,ACCGTACG,-0.116
18,ATGTAAGA,0.309
19,GATCTCTA,-0.137
20,TAGCCAAA,-0.0612
21,CCCAGATC,-0.111
22,AAGCGAGT,-0.0166
23,CCCTTGTA,0.237
24,GCGCCTAC,0.358
25,GGCACCGA,0.356

row,Sequence,PBM E-score
1,AGGTACTC,0.333
2,CTGCCTTC,0.2
3,TGGGCACA,0.356
4,CTACGCGA,0.232
5,AAAGCCGG,-0.133
6,AGCATAAC,0.0259
7,GTCTGCAA,-0.0815
8,AGGCAGAT,0.0714
9,CGGCACAC,-0.21
10,AATAACAG,0.254
11,AAGGCGCT,0.353
12,CTGTACAC,0.265
13,CGACAGTA,-0.196
14,CCCCCGCA,-0.214
15,ACCTACAC,0.258
16,CACGTTCG,0.00382
17,AGAAGTGG,-0.199
18,AAGAGCTC,0.00626
19,AGGCACAG,0.491
20,GACCTGCA,-0.0447
21,TCTCAGAA,-0.0878
22,CCTGCAGG,0.413
23,TAGGGAAA,-0.0198
24,CTGTTAAC,0.199
25,AATGTTGT,0.223

row,Sequence,PBM E-score
1,GTTAGGGA,-0.113
2,AACTGGAT,-0.153
3,AACTGGTG,-0.193
4,GGATTTAC,0.174
5,GTGCGGTA,-0.0948
6,ACCCATAA,-0.196
7,TCCGGAGA,-0.297
8,ACACGTGT,0.363
9,ACACGATA,0.345
10,GGCGTTAA,0.149
11,CGCCTTGA,-0.0273
12,CTGTAATC,0.111
13,CTTCCTTA,0.146
14,GGTCTAAA,-0.127
15,CCATCCGC,-0.164
16,GAAGGCTA,0.0397
17,ATCAACGC,0.194
18,TATGTAGA,0.333
19,GACATCGC,0.0096
20,CCAGGCCC,-0.101
21,AGTATCCA,-0.198
22,CTGTAATA,0.238
23,GGAAGGGA,-0.292
24,CCTTGTAC,0.272
25,GTGTACAA,0.325

row,Sequence,PBM E-score
1,ACCAGTAG,-0.0459
2,CTCAAGCA,-0.101
3,ATTCCTTA,0.211
4,CGGCAACA,0.0868
5,CTAGGAAG,-0.108
6,ACGCTCAG,-0.226
7,GTGAAAAA,0.155
8,GGAAGGCC,-0.214
9,CGAAAAAG,0.142
10,GTCCTCCA,-0.175
11,CTTGGCGA,-0.105
12,CATAGGCG,0.0696
13,AAGGTACA,0.394
14,TAAAGGTA,0.382
15,GAAACTCA,-0.0953
16,ACTTGTTC,0.162
17,ATCAACAT,0.339
18,TACATGAA,0.375
19,CGGGGATC,-0.303
20,CAAGGCCG,-0.0783
21,CTGTATTC,0.185
22,CGAAGGTA,0.366
23,ATCTCCGA,-0.0589
24,ATGCAGGA,0.0312
25,AGTGCCCA,0.137

row,Sequence,PBM E-score
1,GTATGCTA,-0.0526
2,GTAAGGAA,0.366
3,ATATTAAA,0.184
4,GCGTAAAA,0.314
5,AGGAAGCG,-0.0464
6,AGGGTCCG,-0.269
7,AGAGAAAA,-0.0157
8,ATAAGGAA,0.299
9,CAGACCAC,-0.109
10,AAAGGCAG,0.282
11,GAGTTAAC,0.0651
12,TGGAAAAA,0.0684
13,AAGCACAG,0.0561
14,AAGGAACC,0.462
15,ATAACATA,0.344
16,AAAGGCTG,0.0993
17,CTGCTGCA,-0.0263
18,ACCAGGCT,-0.06
19,TCTTAACA,0.346
20,GAAAAGGC,0.228
21,AATAACAT,0.349
22,AAGGTTAC,0.0496
23,GACTGCAC,-0.0356
24,GTATCGTA,0.197
25,CCGCGGGA,-0.23

row,Sequence,PBM E-score
1,GAAGGCGA,-0.0248
2,GTGTGTAA,0.394
3,AAGCGCAG,-0.124
4,GGCCTGTA,0.148
5,GAACACGA,0.187
6,ACCTGCTC,0.166
7,GCAAGGGA,-0.155
8,AGAAGGTG,-0.0242
9,AGGGTCTA,-0.153
10,AGCTATGC,-0.0718
11,CCCAGGAC,-0.288
12,ACCTCATG,-0.175
13,CACGTGTC,0.183
14,AGATTACC,0.157
15,GGGGCACC,-0.152
16,ACATGATG,0.241
17,CCTACACG,0.336
18,ACACTGGC,0.00843
19,GGTTAAAA,0.194
20,CCCAGGCC,-0.191
21,GCCCTTAC,-0.0326
22,GATGTACA,0.259
23,TTAACGAA,0.128
24,GTAAGGCA,0.464
